Activity calls are given as the source filed them.

The target in experiment [1] is Albumin (Bos taurus) (UniProt P02769). As to the kind of experiment: compounds binding labelled BSA control protein – biochemical, small-molecule microarray, Alexa647 label, 635/667 nm fluorescence, artefact control for SMM control protein annotation, profiling panel (AID 1118).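 Also: score merges 667 nm emission intensity and signal-to-noise per printed compound spot.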 The settings on record: BSA-A647 binding, fluorescence 635 nm, higher = more signal.
Albumin (Bos taurus), sequence (P02769 whole entry, looked up): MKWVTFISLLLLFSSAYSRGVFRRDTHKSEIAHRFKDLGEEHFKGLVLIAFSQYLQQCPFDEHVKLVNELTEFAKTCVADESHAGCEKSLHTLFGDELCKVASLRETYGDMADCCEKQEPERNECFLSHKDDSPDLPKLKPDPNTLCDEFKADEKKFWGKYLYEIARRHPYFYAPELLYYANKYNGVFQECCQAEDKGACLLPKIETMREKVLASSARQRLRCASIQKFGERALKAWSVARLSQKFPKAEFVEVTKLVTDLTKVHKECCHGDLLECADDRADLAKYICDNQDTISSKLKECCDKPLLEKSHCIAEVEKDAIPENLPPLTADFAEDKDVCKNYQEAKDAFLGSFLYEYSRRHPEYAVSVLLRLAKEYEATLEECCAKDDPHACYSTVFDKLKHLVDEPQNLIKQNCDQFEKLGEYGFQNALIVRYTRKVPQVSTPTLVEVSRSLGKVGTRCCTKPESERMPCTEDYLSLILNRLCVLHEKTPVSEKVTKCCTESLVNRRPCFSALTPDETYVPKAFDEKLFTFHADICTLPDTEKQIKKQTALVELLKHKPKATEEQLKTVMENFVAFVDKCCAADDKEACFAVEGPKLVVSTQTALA
A short description of experiment [2]: probe aXIP binding to arrayed compounds – biochemical, NeuroSMM set, 635/667 nm fluorescence, primary screen (AID 1119).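 Also: probe is the protein aXip251-270 applied at 1 µg/mL to compound-printed slides; binding of probe to printed compounds measured as 667 nm fluorescence plus signal to noise.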 As to conditions: small-molecule microarray, higher = more signal, called active from +8 up or from −8 down.
The nature of experiment [3]: probe aNOTCH3 binding on compound microarray – biochemical, small-molecule microarray, 635/667 nm fluorescence, primary screen (AID 1120).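 Also: probe is a biotin-tagged antibody raised against NOTCH3 rather than NOTCH3 protein; score merges spot fluorescence near 667 nm with spot signal to noise.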 As to conditions: higher = more signal.
Experiment [4] in a line: probe aNOTCH2 binding on compound microarray – biochemical, small-molecule microarray, 635/667 nm fluorescence, primary screen (AID 1121).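 Also: score merges feature fluorescence read at 667 nm with its signal to noise.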 As to conditions: higher = more signal.
Experiment [5] deals with Carbonic anhydrase 2 (Homo sapiens) (UniProt P00918). As to the kind of experiment: compounds binding carbonic anhydrase 2 – biochemical, small-molecule microarray, Alexa647-labelled CAII, profiling panel (AID 1122). The settings on record: CAII-A647 binding fluorescence, higher = more signal.
A short description of experiment [6]: COS7 lysate on small-molecule microarray, probe aHis, 635 nm (AID 1123).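 Also: z-score combines 667nm fluorescence intensity with signal-to-noise per printed compound spot.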 The settings on record: COS7 cell lysate, fluorescence, higher = more signal.
Experiment [7] in a line: probe aLAP1 signal on lysate-treated microarray – cell lysate, small-molecule microarray, COS7 lysate, primary screen (AID 1124).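 Also: lysate comes from COS7 cells expressing LAP1 and is applied at 0.3 µg/mL; score merges spot fluorescence near 667 nm with signal-to-noise over triplicate slides.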 As to conditions: probe aLAP1, fluorescence, higher = more signal.
For experiment [8], the system named is Sam68 (KHDRBS1). In words: compounds binding KHDRBS1 protein – biochemical, small-molecule microarray, 635 nm fluorescence, primary screen (AID 1125).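 Also: score merges 667 nm channel intensity with signal to noise over triplicate slides.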 As to conditions: higher = more signal.
Experiment [9] concerns Chordin-like protein 2 (CHRDL2). In words: compounds binding chordin-like 2 – biochemical, small-molecule microarray, 635 nm fluorescence, primary screen (AID 1126).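 Also: printed compound slides probed with Chrdl2 protein at 4 µg/mL for 1 h at 4 C; score merges 667 nm emission intensity with signal to noise over three replicate slides.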 As to conditions: fluorescence 635 nm, higher = more signal.
The target in experiment [10] is Concanavalin-A (Canavalia ensiformis) (UniProt P02866). In words: compounds binding concanavalin A lectin – biochemical, small-molecule microarray, Alexa647 label, 635 nm, artefact control for SMM control protein annotation, primary screen (AID 1127).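 Also: z combines 667 nm emission intensity with signal-to-noise across three replicate slides.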 The settings on record: ConA-A647 binding fluorescence, higher = more signal.
Concanavalin-A (Canavalia ensiformis), sequence (P02866 whole entry, looked up): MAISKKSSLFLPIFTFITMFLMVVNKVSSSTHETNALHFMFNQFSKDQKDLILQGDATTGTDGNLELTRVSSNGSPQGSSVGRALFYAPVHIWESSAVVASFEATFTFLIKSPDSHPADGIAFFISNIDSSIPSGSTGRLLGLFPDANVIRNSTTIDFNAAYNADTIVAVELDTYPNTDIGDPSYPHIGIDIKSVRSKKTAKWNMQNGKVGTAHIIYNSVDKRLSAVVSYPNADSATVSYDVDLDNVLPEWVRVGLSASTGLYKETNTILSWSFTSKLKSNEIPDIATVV
Experiment [11] can be described thus: compounds binding Alexa647 anti-His antibody – biochemical, small-molecule microarray, 635 nm fluorescence, artefact control for SMM control protein annotation, primary screen (AID 1128).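 Also: score merges feature fluorescence with signal-to-noise for each printed compound spot.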 As to conditions: higher = more signal.
Experiment [12] concerns Human papillomavirus type 1a E7 protein (residues 1-88). As to the kind of experiment: HPV1a E7 small-molecule binders, primary screen, biochemical, small-molecule microarray, residues 1-88, 635 nm (AID 1129). The settings on record: small-molecule microarray binding, fluorescence 635 nm; higher = more signal.
The target of experiment [13] is Focal adhesion kinase 1 (Homo sapiens) (UniProt Q05397). In words: PTK2 protein binding on printed compound slides – biochemical, small-molecule microarray, 635/667 nm fluorescence, BSA, DTT, primary screen (AID 1130).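 Also: composite of spot emission at 667 nm and signal to noise over triplicate slides.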 As to conditions: 635 nm fluorescence, higher = more signal.
Focal adhesion kinase 1 (Homo sapiens), sequence (Q05397 whole entry, looked up): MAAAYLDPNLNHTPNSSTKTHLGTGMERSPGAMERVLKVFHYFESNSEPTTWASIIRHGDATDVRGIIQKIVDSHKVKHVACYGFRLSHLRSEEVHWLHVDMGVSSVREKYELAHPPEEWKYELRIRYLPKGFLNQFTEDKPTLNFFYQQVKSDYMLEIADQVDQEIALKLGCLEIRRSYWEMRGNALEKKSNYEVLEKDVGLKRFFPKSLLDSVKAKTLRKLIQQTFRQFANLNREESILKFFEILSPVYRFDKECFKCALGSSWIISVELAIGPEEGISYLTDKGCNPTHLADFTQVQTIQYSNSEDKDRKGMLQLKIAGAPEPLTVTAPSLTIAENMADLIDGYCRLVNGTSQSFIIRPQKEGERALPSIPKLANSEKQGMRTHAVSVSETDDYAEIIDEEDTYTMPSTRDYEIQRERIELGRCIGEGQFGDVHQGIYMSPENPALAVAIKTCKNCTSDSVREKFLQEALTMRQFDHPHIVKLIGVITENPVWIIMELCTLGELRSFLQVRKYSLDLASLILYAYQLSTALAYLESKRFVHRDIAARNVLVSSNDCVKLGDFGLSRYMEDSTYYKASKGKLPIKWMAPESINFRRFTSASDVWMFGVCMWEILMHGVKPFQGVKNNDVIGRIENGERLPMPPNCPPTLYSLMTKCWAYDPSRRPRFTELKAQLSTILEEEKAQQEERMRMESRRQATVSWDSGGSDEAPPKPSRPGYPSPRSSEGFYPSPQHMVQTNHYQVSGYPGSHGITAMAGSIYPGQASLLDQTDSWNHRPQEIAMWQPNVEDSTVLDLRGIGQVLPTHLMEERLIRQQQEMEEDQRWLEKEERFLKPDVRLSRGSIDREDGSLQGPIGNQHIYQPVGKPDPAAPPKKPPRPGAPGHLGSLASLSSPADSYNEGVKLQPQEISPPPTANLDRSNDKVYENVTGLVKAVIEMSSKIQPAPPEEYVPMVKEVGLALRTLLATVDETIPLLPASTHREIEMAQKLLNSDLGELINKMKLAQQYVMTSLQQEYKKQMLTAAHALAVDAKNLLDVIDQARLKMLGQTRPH
Experiment [14] deals with Fibrinogen (Alexa647-labelled). In words: Alexa647-fibrinogen binding to printed small molecules – biochemical, small-molecule microarray, 635/667 nm fluorescence, artefact control for SMM control-protein annotation, profiling panel (AID 1131).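 Also: z-score merges 667 nm fluorescence with per-spot signal-to-noise over triplicate slides.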 As to conditions: fibrinogen-A647 binding fluorescence, higher = more signal.
Experiment [15] has as its target Follistatin (Homo sapiens) (UniProt P19883). In words: FST protein binding to printed compounds – biochemical, small-molecule microarray, 635/667 nm fluorescence, primary screen (AID 1132). The settings on record: 635 nm fluorescence, higher = more signal.
Experiment [16] deals with Fibroblast growth factor 2 (Homo sapiens) (UniProt P09038). In words: basic fibroblast growth factor binding to printed compounds – biochemical, small-molecule microarray, 635/667 nm fluorescence, primary screen (AID 1133). The settings on record: FGF2, fluorescence 635/667, higher = more signal.
Fibroblast growth factor 2 (Homo sapiens), sequence (P09038 whole entry, looked up): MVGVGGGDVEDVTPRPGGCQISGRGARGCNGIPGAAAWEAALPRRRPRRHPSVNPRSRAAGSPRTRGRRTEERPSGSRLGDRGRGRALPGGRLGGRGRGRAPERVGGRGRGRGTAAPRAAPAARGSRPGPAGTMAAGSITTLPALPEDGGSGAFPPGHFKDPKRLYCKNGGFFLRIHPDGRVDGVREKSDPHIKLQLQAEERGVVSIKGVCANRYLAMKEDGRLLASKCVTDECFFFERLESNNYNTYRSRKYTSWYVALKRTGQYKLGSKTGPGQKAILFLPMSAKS
The nature of experiment [17]: JC-1 mitochondrial potential readout, lung cancer cells – cell-based, A549, JC-1 fluorescence, basal, 24 h, 100 nL, profiling panel (AID 1138).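 Also: A549 lung adenocarcinoma cells under basal conditions with no added stimulus; test concentration not given here.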 As to conditions: higher = more signal.
The subject of experiment [18] is Lefty1. As to the kind of experiment: Lefty1 protein binding to printed compounds – biochemical, small-molecule microarray, 635/667 nm fluorescence, primary screen (AID 1139). As to conditions: fluorescence 635/667, higher = more signal.
Experiment [19] relates to wheat germ agglutinin (Triticum aestivum), Alexa647-labelled. In words: Alexa647-WGA lectin binding to printed small molecules – biochemical, small-molecule microarray, 635/667 nm fluorescence, artefact control for SMM control-protein annotation, profiling panel (AID 1140).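 Also: score merges 667 nm feature emission with signal to noise over triplicate slides.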 As to conditions: WGA-A647 binding, 635 nm fluorescence, higher = more signal.
The target in experiment [20] is Luciferin 4-monooxygenase (Photinus pyralis) (UniProt P08659). In words: inhibition of purified Photinus pyralis luciferase – biochemical, luminescence, purified enzyme, 2006 set, primary screen (AID 1141).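 Also: cell-free assay with purified firefly luciferase at 100 ng per well in PBS; test concentration not given here.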 The settings on record: purified firefly luciferase, SteadyGlo luminescence, 30 min; higher = more signal, called active from +8 up or from −8 down.
Luciferin 4-monooxygenase (Photinus pyralis), sequence (P08659 whole entry, looked up): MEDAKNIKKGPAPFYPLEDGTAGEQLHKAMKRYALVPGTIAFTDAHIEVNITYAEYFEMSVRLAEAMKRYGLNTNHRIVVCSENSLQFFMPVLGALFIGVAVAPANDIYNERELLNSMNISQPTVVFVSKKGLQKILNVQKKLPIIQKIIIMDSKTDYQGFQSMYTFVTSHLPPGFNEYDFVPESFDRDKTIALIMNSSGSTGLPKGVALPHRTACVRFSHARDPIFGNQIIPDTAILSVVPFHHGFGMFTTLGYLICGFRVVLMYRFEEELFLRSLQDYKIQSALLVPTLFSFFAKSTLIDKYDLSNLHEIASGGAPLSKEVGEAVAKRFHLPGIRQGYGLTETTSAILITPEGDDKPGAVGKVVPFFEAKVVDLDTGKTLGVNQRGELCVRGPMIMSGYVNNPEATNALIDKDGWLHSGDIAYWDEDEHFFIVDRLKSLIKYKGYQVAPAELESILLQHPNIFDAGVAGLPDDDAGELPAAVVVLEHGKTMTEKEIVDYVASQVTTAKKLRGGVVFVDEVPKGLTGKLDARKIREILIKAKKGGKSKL

Follistatin (Homo sapiens), sequence (P19883 whole entry, looked up): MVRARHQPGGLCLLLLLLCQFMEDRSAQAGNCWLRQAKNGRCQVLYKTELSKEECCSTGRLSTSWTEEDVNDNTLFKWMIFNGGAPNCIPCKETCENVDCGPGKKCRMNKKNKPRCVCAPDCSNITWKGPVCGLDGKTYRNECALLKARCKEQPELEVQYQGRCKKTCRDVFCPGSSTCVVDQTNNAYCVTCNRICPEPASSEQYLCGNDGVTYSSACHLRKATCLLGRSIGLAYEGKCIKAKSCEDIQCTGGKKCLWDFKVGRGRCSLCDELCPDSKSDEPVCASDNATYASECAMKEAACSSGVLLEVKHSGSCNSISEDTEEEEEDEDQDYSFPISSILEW

Regarding `Cc1cc(C)c(C(O)C2C=CC3C(=O)N(c4ccccc4)C(=O)C3N2Nc2ccc(C(C)C)cc2)c(C)c1` (stereo not given), the composite z-score in experiment [1] turned out to be 0.585; in [3] it was 0.331; in experiment [4] it was 0.0557; in experiment [5], 0.712; in experiment [6], 2.78; in [7], 0.8. Moreover, the composite z-score is 1.29 in experiment [8]; -0.545 in [9]; 1.18 in experiment [10]; 1.11 in [11]; 1.26 in [12]; 1.22 in experiment [13]. The composite z-score in experiment [14] is 1.02; in experiment [15], 0.811; in [16] it was 0.375; in experiment [18] it was -0.138; in experiment [19], 1.39. In experiment [2], the composite Z-score was 0.904 (inactive). Further, the z-score is 0.178 in experiment [17] and -0.197 (inactive) in experiment [20].

For `COc1ccc([Si](C)(C)[C@@H]2[C@@H](CCn3cc([C@H](O)c4ccccc4)nn3)O[C@]3(C(=O)N(Cc4ccc(N5CCC5=O)cc4)c4ccccc43)[C@H]2C)cc1`, the composite z-score in experiment [1] was 0.0006; in [3] it was -0.505; in experiment [4] it was -0.0849; in experiment [5], -0.266; in experiment [6] it was 0.121; in experiment [7], -0.426. The composite z-score in [8] was -0.323; in [9] it was -0.0871; in [10] it was 0.469; in [11], 0.174; in experiment [12] it was -0.304; in [13] it was -0.0467. Also, the composite z-score in [14] is -0.926; in [15], 1.31; in experiment [16], 0.749; in experiment [18], 1.05; in experiment [19], 0.118. In addition, in experiment [2], the composite Z-score is 0.811 (inactive). Further, the values for the z-score in [17] and in experiment [20] were 1.87 and -0.325 (inactive), respectively.

In the case of `CCOC(=O)C[C@H]1[C@H](OC(=O)c2cc3ccccc3oc2=O)[C@@H](NC(=O)c2ccc(-c3ccccc3)cc2)c2cc(OCCCO)ccc2N1C(=O)c1ccccc1`, the composite z-score in [1] is 0.551; in [3] it was 0.242; in [4] it was -0.0971; in [5], 0.274; in [6], 0.716; in experiment [7], -0.0433. In addition, the composite z-score came to 1.32 in [8]; 0.475 in experiment [9]; 0.858 in experiment [10]; 0.942 in experiment [11]; 1.2 in [12]; 0.309 in [13]. The composite z-score in experiment [14] amounted to 0.711; in [15], 1.34; in [16], 0.92; in experiment [18] it was 1.16; in experiment [19] it was 0.997. For the same compound, in [2], the composite Z-score was -0.0549 (inactive). Also, the z-score is -1.24 in experiment [17] and 0.207 (inactive) in experiment [20].

`O=C1c2ccccc2[C@](Cc2ccccc2I)(C(=O)NCC(F)(F)F)[C@H](c2ccc(CO)cc2)N1C1CCCCC1`: the composite z-score in experiment [1] was 0.689; in experiment [3], -0.0026; in [4] it was -0.0956; in experiment [5], 0.729; in experiment [6], 2.31; in experiment [7], 0.326. In addition, the composite z-score in [8] is 1.31; in experiment [9], 0.227; in [10], 1.16; in experiment [11], 1.64; in experiment [12] it was 1.21; in experiment [13], -0.003. Also, the composite z-score in [14] came out at 0.964; in [15] it was 0.846; in [16] it was 0.18; in experiment [18] it was 0.289; in [19], 0.856. In experiment [2], the composite Z-score is 0.328 (inactive). In addition, the z-score was 2.17 in experiment [17] and -1.61 (inactive) in experiment [20].

For `COc1ccc(-c2nc(-c3ccccc3)c3c(c2C)CO[Si]3(C(C)C)C(C)C)cn1`, the composite z-score in experiment [1] is -0.475; in experiment [3], -0.126; in experiment [4], -0.0921; in experiment [5] it was 0.0924; in [6], 0.583; in experiment [7] it was -0.209. The composite z-score in experiment [8] was 0.152; in experiment [9] it was 0.151; in experiment [10] it was -0.209; in [11] it was -0.479; in experiment [12] it was 0.081; in experiment [13], 0.268. Further, the composite z-score was -0.579 in experiment [14]; 0.16 in experiment [15]; 0.639 in [16]; 0.402 in experiment [18]; 0.0463 in experiment [19]. In addition, the composite Z-score in experiment [2] was 0.428 (inactive). Further, the z-score was -0.0772 in [17] and 0.431 (inactive) in [20].

Values taken from PubChem BioAssay.
